From PubChem BioAssay (Tox21)
Values joined by “and” are separate entries in the source; they are usually repeats but may differ in a detail not shown here. Equal values may be shown once. Inconclusive results are not listed. A structure can be active in one record and inactive in another. Active and inactive are the calls of the source. Unless noted, calls follow the shape of the dose curve; as a rule, active = well fitted curve in the direction sought with a large enough effect in the repeat runs; inconclusive = weak or mixed curves; inactive = no such curve, though single readings can be large; an effect the other way counts as inactive or inconclusive.

Tests used:
[1] = qHTS assay to identify small molecule antagonists of the estrogen related receptor (ERR) signaling pathway from Tox21 library (AID 1224848); also: nearly all actives have a fitted effect of over 50% in size
In short: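 Cells: ERR line, 2,000/well; 6 h preincubation 37 C/5% CO2. Cpd in DMSO via pin tool; 18 h, 37 C. ONE-Glo, 30 min RT, luminescence.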

[2] = qHTS assay to identify small molecule agonists of the estrogen related receptor (ERR) signaling pathway from Tox21 library (AID 1224849; calls by dose curve; also: nearly all actives have a fitted effect of over 15% in size); conditions: ERR reporter cell line, ONE-Glo luciferase, 18 h
In short: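 ERR reporter cell line (NTP) seeded, rested 6 h at 37 C/5% CO2, then pinned with Tox21 compounds in DMSO. After 18 h at 37 C, ONE-Glo luciferase luminescence was read following 30 min at room temperature.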

[3] = qHTS RealTime-Glo MT Cell Viability Assay in HepG2 cells - 24 hour (AID 1224867); also: nearly all actives have a fitted effect of over 50% in size
In short: (§1)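 Viability was tracked continuously by NanoLuc luminescence from prosubstrate reduced by living HepG2 cells, at successive time points over 40 h of compound exposure. Cells with reagent were preincubated 5 h at 37 °C before compound addition.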

[4] = qHTS RealTime-Glo MT Cell Viability Assay in HEK293 cells - 32 hour (AID 1224868); also: top concentration of the series differs between compounds; nearly all actives have a fitted effect of over 50% in size
In short: (§2)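 Viability tracked continuously by luminescence as live cells reduce a prosubstrate for NanoLuc; HEK293 cells preincubated 5 h, compound-treated at 37 C, and read at 0, 8, 16, 24, 32 and 40 h.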

[5] = A CellTox Green Cytotoxicity Assay to monitor cytotoxicity in HEK293 cells - 0 hour (AID 1224869); also: nearly all actives have a fitted effect of over 50% in size
In short: (§3)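 HEK293 cells premixed with CellTox Green dye were seeded at 600 cells/well and left 5 h at 37 C/5% CO2 before pin transfer of 23 nL compound in DMSO. Fluorescence from dye bound to dead-cell DNA was read during 40 h treatment.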

[6] = qHTS RealTime-Glo MT Cell Viability Assay in HepG2 cells - 40 hour (AID 1224870); also: nearly all actives have a fitted effect of over 50% in size
In short: (§4)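 HepG2 cells mixed with RealTime-Glo MT reagents (NanoLuc plus cell-permeant prosubstrate) were seeded at 600 cells/well, incubated 5 h at 37 C/5% CO2, then pinned with compounds in DMSO; nonlytic luminescence tracked viability during 40 h treatment.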

[7] = A CellTox Green Cytotoxicity Assay to monitor cytotoxicity in HEK293 cells - 40 hour (AID 1224871); also: nearly all actives have a fitted effect of over 45% in size
In short: as §3

[8] = qHTS RealTime-Glo MT Cell Viability Assay in HEK293 cells - 16 hour (AID 1224872)
In short: as §2

[9] = qHTS RealTime-Glo MT Cell Viability Assay in HEK293 cells - 40 hour (AID 1224874); conditions: RealTime-Glo luminescence; max response: stronger effect = lower value; also: nearly all actives have a fitted effect of over 50% in size
In short: (§5)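 HEK293 cells mixed with RealTime-Glo reagents (NanoLuc plus cell-permeant prosubstrate) at 600 cells/well, preincubated 5 h at 37 C/5% CO2, then given 23 nL compound in DMSO. Nonlytic luminescence from viable cells was read at 0, 8, 16, 24, 32 and 40 h.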

[10] = A CellTox Green Cytotoxicity Assay to monitor cytotoxicity in HEK293 cells - 24 hour (AID 1224875); also: nearly all actives have a fitted effect of over 45% in size
In short: as §3

[11] = qHTS RealTime-Glo MT Cell Viability Assay in HepG2 cells - 32 hour (AID 1224877); also: nearly all actives have a fitted effect of over 55% in size
In short: as §1

[12] = A CellTox Green Cytotoxicity Assay to monitor cytotoxicity in HepG2 cells - 24 hour (AID 1224878); also: nearly all actives have a fitted effect of over 45% in size
In short: (§6)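 HepG2 cells were seeded together with the CellTox Green dye at 600 cells/well, left 5 h at 37 C/5% CO2, then given compounds in DMSO. Fluorescence from dye bound to dead-cell DNA was read repeatedly over 40 h of treatment at 37 C.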

[13] = A CellTox Green Cytotoxicity Assay to monitor cytotoxicity in HepG2 cells - 40 hour (AID 1224879); also: nearly all actives have a fitted effect of over 40% in size
In short: as §6

[14] = A CellTox Green Cytotoxicity Assay to monitor cytotoxicity in HEK293 cells - 32 hour (AID 1224881); also: nearly all actives have a fitted effect of over 40% in size
In short: as §3

[15] = A CellTox Green Cytotoxicity Assay to monitor cytotoxicity in HepG2 cells - 0 hour (AID 1224882); also: nearly all actives have a fitted effect of over 35% in size
In short: as §6

[16] = A CellTox Green Cytotoxicity Assay to monitor cytotoxicity in HepG2 cells - 32 hour (AID 1224883); also: nearly all actives have a fitted effect of over 50% in size
In short: as §6

[17] = A CellTox Green Cytotoxicity Assay to monitor cytotoxicity in HEK293 cells - 8 hour (AID 1224884); also: nearly all actives have a fitted effect of over 35% in size; also: potency is read from the fitted curve at half-maximal effect
In short: as §3

[18] = qHTS RealTime-Glo MT Cell Viability Assay in HepG2 cells - 8 hour (AID 1224873); also: nearly all actives have a fitted effect of over 55% in size
In short: as §4

[19] = A CellTox Green Cytotoxicity Assay to monitor cytotoxicity in HepG2 cells - 16 hour (AID 1224876); also: nearly all actives have a fitted effect of over 45% in size
In short: as §6

[20] = qHTS RealTime-Glo MT Cell Viability Assay in HEK293 cells - 0 hour (AID 1224880)
In short: as §5
% is scaled to controls: 0 for no effect and ±100 for the full control effect.

CN(C)CCO
inactive: Potency [1] | activity change, positive = activation ([2]; at 92.4 µM (top of the series)) 0.0173% and 5.21% | outcome [3] | Potency [4] | Potency [5] | outcome [6] | Potency [7] | outcome [8] | max response [9] -6.53% and -6.4% | Potency [10] | outcome [11] | Potency [12] | Potency [13] | Potency [14] | Potency [15] | Potency [16] | Potency [17]

COCCl
inactive: Potency [1] | activity change, positive = activation ([2]; at 42.5 µM (top of the series)) 1.1% | activity change, positive = activation ([2]; at 92.4 µM (top of the series)) -18.8% | outcome [3] | Potency [4] | Potency [5] | outcome [6] | Potency [7] | outcome [8] | outcome [18] | max response [9] -4.66% and 2.93% | Potency [10] | outcome [11] | Potency [12] | Potency [13] | Potency [14] | Potency [15] | Potency [16]
22.7 µM (active) and inactive: Potency [17]

CC(C)N1C(=O)c2ccccc2NS1(=O)=O
inactive: Potency [1] | activity change, positive = activation ([2]; at 92.4 µM (top of the series)) -10.6% and -6.56% | Potency [4] | Potency [5] | outcome [6] | Potency [7] | outcome [8] | outcome [18] | max response [9] -5.03% and 3.56% | Potency [10] | Potency [19] | outcome [11] | Potency [12] | Potency [13] | outcome [20] | Potency [14] | Potency [15] | Potency [16] | Potency [17]

Nc1ccc(Oc2ccc(N)cc2)cc1
inactive: Potency [1] | activity change, positive = activation ([2]; at 92.4 µM (top of the series)) -8.13% and -18.8% | outcome [3] | Potency [4] | Potency [5] | outcome [6] | Potency [7] | outcome [8] | max response [9] -6.06% and -21.5% | Potency [10] | Potency [19] | outcome [11] | Potency [12] | Potency [13] | outcome [20] | Potency [14] | Potency [15] | Potency [16] | Potency [17]

CN1C(=O)CN=C(c2ccccc2)c2cc(Cl)ccc21
inactive: Potency [1] | activity change, positive = activation ([2]; at 42.5 µM (top of the series)) 8.92% | activity change, positive = activation ([2]; at 92.4 µM (top of the series)) -13.2% | outcome [3] | Potency [4] | Potency [5] | outcome [6] | Potency [7] | outcome [8] | outcome [18] | max response [9] -22% | Potency [10] | outcome [11] | Potency [12] | Potency [13] | outcome [20] | Potency [14] | Potency [15] | Potency [16] | Potency [17]

CC(C)(C)OOC(C)(C)C
inactive: Potency [1] | activity change, positive = activation ([2]; at 42.5 µM (top of the series)) 6.85% | activity change, positive = activation ([2]; at 92.4 µM (top of the series)) -1.09% | Potency [4] | Potency [5] | outcome [6] | Potency [7] | outcome [8] | outcome [18] | max response [9] 1.79% and 12.3% | Potency [10] | Potency [19] | outcome [11] | Potency [12] | Potency [13] | Potency [14] | Potency [15] | Potency [16] | Potency [17]
